In all, about 69,000 compounds went through this assay and about 8,600 (12%) showed an effect of 50% or more. Shown is part of a subset that was picked to be rich in strong results.
What follows are molecules tested on Plasmodium berghei (assay: Screen against P. berghei liver stage (PbLuc), transformed with Luciferase, at 10uM). Conditions: tested at 10 uM.
Format: functional, HepG2

| Structure (SMILES) | INHIBITION [%] |
| --- | --- |
| CC(NCc1ccc(OCC(N)=O)cc1)c1ccc(Cl)cc1Cl (stereo not given) | 32.2 |
| Cc1nc(-c2ccc(C(=O)O)cc2)cc(C2CCCN(C(C)C)C2)n1 (stereo not given) | 41.2 |
| CC1(C)CC(CC(=O)N2CC(C)(C)[C@@](C)(O)C2)CC(C)(C)N1 | 70.2 |
| CS(=O)(=O)NC[C@]1(O)CCN(C(=O)Cc2cccs2)C[C@H]1O | -8.12 |
| Cc1noc(C)c1CN1CCOC2(CCCN(c3ccccn3)C2)C1 (stereo not given) | 20.9 |
| CC(C)c1ccc(CCC(=O)N2CCOCC2c2ncon2)cc1 (stereo not given) | -3.2 |
| c1cc(-c2cncc(C3CCNCC3)n2)n[nH]1 | 35 |
| CC(C)(C)CC(=O)NCCCn1cncn1 | 40.6 |
| O=C(NCc1ccccc1-n1cccn1)N1CCC(N2CCCC2)C1 (stereo not given) | 17.4 |
| CC1=N[C@@]2(CC[C@@H]3CN(CC(C)C)C[C@@H]32)C(=O)N1CC(C)C | 39.2 |
| Cc1nc(CN2CCCCC2Cn2cncn2)nc2ccccc12 (stereo not given) | 51.3 |
| Cc1ccc(S(=O)(=O)NC[C@H]2OC[C@@H](NCc3ccccc3)[C@@H]2O)cc1 | 20.7 |
| CC(=O)N1CCC2(CC1)CN(C)C(=O)C[C@H]2C(F)(F)F | 2.79 |
| CS(=O)(=O)NCC1CCCN(C(=O)Nc2cccnc2N2CCCC2)C1 (stereo not given) | -8.69 |
| CC(C)c1nnc2n1CCN(Cc1cc(Cl)c3c(c1)OCCO3)C2 | 10.1 |
| COCCOc1ccnc(-c2noc([C@@H]3CCCN3CC3CC3)n2)c1 | 18.4 |
| Cc1cccc2c1nc1n2[C@@H](CNC(=O)Cc2ccccc2)COC1 | -33.8 |
| CCN(CC)CC1CN(Cc2ccc(C)s2)Cc2nccn2C1 (stereo not given) | -30.6 |
| COc1ccc(C2CC(=O)Oc3cc(C)[nH]c(=O)c32)cc1O (stereo not given) | 15.4 |
| COc1ccc2c(c1)OCC(Cc1cc(N3CCCC3)cnn1)C2 (stereo not given) | -43.7 |
| Cn1cc([C@@H]2CN(S(=O)(=O)c3cccs3)C[C@H]2N)c2ccncc21 | 41.9 |
| COCC(=O)N1CCCC(c2nc(N(C)C)ncc2-c2ccccc2)C1 (stereo not given) | 42.5 |
| CCCS(=O)(=O)N1C[C@@H]2CN(Cc3cnn(C)c3)CCO[C@@H]2C1 | 65.6 |
| CN1C(=O)C2(CCN(S(=O)(=O)C3CC3)CC2)c2ccccc21 | -3.51 |
| CC[C@@H](CO)Nc1nccc(-c2c[nH]c3cc(C(=O)OC)ccc23)n1 | 69.3 |

| Structure (SMILES) | INHIBITION [%] |
| --- | --- |
| Cc1nc(C)n(CC2CCCN2CCOc2cccc(F)c2)n1 (stereo not given) | 37.9 |
| COc1cccc(COCC(=O)NC(C)c2nnc3n2CCC3)c1 (stereo not given) | -0.613 |
| CN(C)C(=O)CO[C@@H]1CC[C@H]2[C@H]1OCCN2c1ncc(F)cn1 | 64.3 |
| CC(C)CCC(=O)N1CC[C@@H]2[C@H](CC1)N(S(C)(=O)=O)CCS2(=O)=O | -31.9 |
| CCn1c(C2CCN(C(=O)c3cc(Cl)no3)CC2)nn(C)c1=O | -34.7 |
| Cc1noc(-c2ccc(N3CCC[C@H]3CO)nc2)n1 | 17.6 |
| N#CCCN(C(=O)CN1CCCC1c1ccsc1)c1ccccc1 (stereo not given) | -2.95 |
| O=C1NC2(CCNCC2)CC1c1ccccc1 (stereo not given) | 49.7 |
| CN(C)c1cc(CNC(=O)c2cnccn2)ccn1 | -6.14 |
| CCn1cc(NC(=O)C2CCC(=O)N2Cc2ccco2)cn1 (stereo not given) | 20.4 |
| CNc1ccnc(N2CC[C@@](O)(C3CCOCC3)[C@H](C)C2)n1 | 59.3 |
| Cc1ccc(C(=O)N2C[C@@H](OCC3CCOCC3)[C@H]3OCCC[C@H]32)o1 | 41.5 |
| COc1ccc(CNC(=O)NCc2nc(C)c(C)s2)cn1 | 48.5 |
| CCCS(=O)(=O)N1CCN(c2ccnc(N3CCCCC3)n2)CC1 | 59.8 |
| Cc1ccc(CN2CCC3(CC2)C(c2ccccc2)CC(=O)N3C)o1 (stereo not given) | 51.2 |
| CC(=O)Nc1nc(C(=O)NCc2ccc(N3CCOCC3)nc2)cs1 | 19.4 |
| c1ccc(-c2nc3c(c(NCCn4ccnn4)n2)CCNCC3)nc1 | -3.01 |
| CCC(C)N(Cc1cccnc1)Cc1ccc2c(c1)OCCO2 (stereo not given) | 52.5 |
| O=C(Nc1cnn(Cc2ccc(F)cc2Cl)c1)C1CC1 | -10.8 |
| O=S1(=O)c2ccccc2C2(CCN(Cc3cccnc3)C2)N1CC1CC1 (stereo not given) | 76.5 |
| CCc1ccc2nc(NCCCN(CCO)CCO)cc(C)c2c1 | 42 |
| c1cncc(CO[C@H]2CO[C@@]3(CCN(Cc4ccoc4)C3)C2)c1 | -0.79 |
| Cc1nc(C(=O)N2CCN(C(=O)N(C)C)[C@@H]3CS(=O)(=O)C[C@@H]32)cs1 | 57.8 |
| Cc1csc(N2CCCN(C(=O)c3occc3C)CC2)n1 | 46.2 |
| CN(C)CCNC(=O)C1Cc2nc(-c3ccccc3)sc2N1CC1CC1 (stereo not given) | 24.3 |

| Structure (SMILES) | INHIBITION [%] |
| --- | --- |
| COc1ccc(-c2nccnc2C2CCN(C(C)=O)CC2)cc1 | 40.9 |
| CC(C)c1nc(C(=O)N2CCc3ccccc3C2C(=O)O)cs1 (stereo not given) | 6.61 |
| COC(=O)C(C)Sc1nnnn1C1CCOCC1 (stereo not given) | 23.6 |
| CC(C)(C)c1nc(NS(=O)(=O)c2ccccc2F)no1 | 82.2 |
| CC(NCc1cccc(NC(=O)C2CCCCC2)c1)c1cnn(C)c1 (stereo not given) | 45.4 |
| CCn1c(C2CCCN2Cc2noc(C(C)(C)C)n2)nc2ccccc21 (stereo not given) | -12.1 |
| CC(C)Oc1ccc(CN)c(C(F)(F)F)c1 | 10 |
| CN1C(=O)CCC12CCN(Cc1ccco1)CC2 | 16.1 |
| COc1ccc(NC(=O)NCc2ccnc(N(C)C)c2)cn1 | -15.1 |
| CC(C(=O)N1CCN(Cc2ccc(C#N)cc2)CC1)n1ccnc1 (stereo not given) | 23.5 |
| N#CCCN(Cc1ccccn1)C(=O)Nc1cccc(F)c1 | -27.6 |
| c1cc2c(cc1Cn1cc(C3CCOC3)nn1)OCO2 (stereo not given) | 17.6 |
| Cc1ccc2c(n1)N(C)CCN(Cc1cnn(C)c1)C2 | 49.4 |
| CC(C)N(C(=O)CN(C)C1CCc2ccccc21)C(C)C (stereo not given) | -30.96 |
| Cn1ncc(C(=O)OCC2CCN(c3ccccc3)C2)c1C(F)F (stereo not given) | 9.96 |
| CC1(C)Cc2ccc(C(=O)NC3CCOCC3)c(O)c2O1 | -42.8 |
| CC(C)c1nccn1C1CCCN(C(=O)c2ccc3c(c2)COC3)C1 (stereo not given) | -49.5 |
| Cc1cc(C)cc(CCC(=O)N(C)CCc2cn[nH]c2)c1 | -10.2 |
| O=C(COC[C@@]12CCC[C@@H]1CN(C1CCCC1)C2)N1CCCC1 | 34.9 |
| CCOc1ccnc(N2CCCN(c3nc(C4CC4)ns3)CC2)n1 | -75.5 |
| CC(CNC(=O)NCc1ccco1)N1CCc2sccc2C1 (stereo not given) | -12.5 |
| Cc1nnn2c1COC(CNCc1ccccn1)C2 (stereo not given) | 39.3 |
| COCCN1C(=O)[C@]2(CC[C@@H]3CN(C(=O)NC(C)C)C[C@@H]32)N=C1C | 57.1 |
| CS(=O)(=O)N[C@@H]1CCO[C@]2(CCN(C(=O)C3=CCCC3)C2)C1 | 21 |
| CC1(C)CC(N2CCN(C3CCCC3)C(CCO)C2)CC(C)(C)C1 (stereo not given) | -2.98 |

| Structure (SMILES) | INHIBITION [%] |
| --- | --- |
| Cc1ccc(C)c(CSc2nnc([C@@H](N)C(C)C)o2)c1 | 34.5 |
| Cc1c[nH]nc1C1CCN(c2cnccn2)C1 (stereo not given) | 9.745 |
| CCO[C@H]1C[C@@H](O)C12CCN(C(=O)CC(F)(F)F)CC2 | 90.2 |
| CC1(C(=O)N2CCOCC2)CN(Cc2ccccc2F)CCO1 (stereo not given) | 25.6 |
| CN1C(=O)CCC12CCCN(Cc1nccs1)C2 (stereo not given) | 59 |
| CC(Cc1cccc(Cl)c1)NC(=O)Nc1cnn(CC(N)=O)c1 (stereo not given) | -11.4 |
| CCOCC1CN(Cc2cccnc2)Cc2nn(C)cc21 (stereo not given) | -21.4 |
| CN(C)CCN1CCOCC2(CCCN(C(=O)c3ccccc3)C2)C1 (stereo not given) | 20.9 |
| CCOc1c(Br)cc(CNC(C)c2nnc3n2CCC3)cc1OC (stereo not given) | 50.8 |
| Cc1nc(CN2CCN(C(=O)CCc3ccco3)CC2)cs1 | 42.9 |
| Cc1cc(Cl)ccc1-n1ncc(C(=O)NCC2COC(C)(C)O2)c1N (stereo not given) | -15.2 |
| COCCN(Cc1cnn(C)c1)C(=O)C1COc2c(cccc2OC)C1 (stereo not given) | 22.3 |
| N#Cc1cc(NC(=O)c2ccsc2)ccc1N1CCC(O)CC1 | 35.1 |
| CN(CC1COc2ccccc2O1)C(=O)c1ccc(-c2cn[nH]c2)nc1 (stereo not given) | 2.18 |
| Cc1csc2c(C3CCCN(C(=O)CCn4cncn4)C3)nc(C)n12 (stereo not given) | 5.34 |
| Cc1cccc(NCc2ncc(C(C)(C)C)o2)c1 | 72.2 |
| Cc1occc1C(=O)N1C[C@@H]2CCCO[C@@H]2[C@H](N(C)Cc2ccco2)C1 | 43.9 |
| O=S1(=O)CCN2C(=N1)Oc1ccc(Cl)cc12 | 30.5 |
| CC(=O)N1CCCN(C(C(=O)O)c2ccccc2OC(F)(F)F)CC1 (stereo not given) | 15.2 |
| CSCCC(=O)N1CCCC1c1ccsc1 (stereo not given) | 1.81 |
| O=C(c1ccncc1)N1CCCn2c(CN3CCCCC3)nnc2C1 | 31.8 |
| CC(=O)N1N=C(c2ccccc2)OC1C(=O)N(C)Cc1ccccc1 (stereo not given) | 24.3 |
| CN(c1ccc(-c2nc(C3CC3)no2)cn1)C1CCOCC1 | -99.6 |
| CC(O)CN1CCC(CNCc2ccccc2C(F)(F)F)CC1 (stereo not given) | 0.24 |
| CCN(CC)C(=O)[C@@H]1C[C@@H](NC(=O)c2ccoc2)CN1C | 6.88 |

From ChEMBL document CHEMBL4513216, “Probing the Open Global Health Chemical Diversity Library for Multistage-Active Starting Points for Next-Generation Antimalarials” (ACS Infect Dis, 2020)
